The values below come from PubChem BioAssay.

A short description of assay [1]: HepG2 liver cancer cell viability effects, profiling panel, resazurin fluorescence, 24 h, PK04 Diversity Set (AID 1172). Also: test concentration not given here. As to conditions: higher = more signal. (In general: Resazurin is reduced to fluorescent resorufin, in cell work by metabolically active cells.)
A short description of assay [2]: basal S. cerevisiae growth modulation, no modifier, primary screen, OD600, strain BY4716, 24 h, basal condition (AID 1173). The conditions noted are these: OD600, 24 h, higher = more signal, called active from +8 up or from −8 down.
Assay [3] can be described thus: MM1S myeloma cell viability, profiling panel, resazurin fluorescence, basal, 24 h, PK04 Diversity Set (AID 1174).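 Also: MM1S multiple myeloma cell line; test concentration not given here.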 The conditions noted are these: higher = more signal, called active from +8 up or from −8 down.
The target of assay [4] is Dihydroorotate dehydrogenase (quinone), mitochondrial (Plasmodium falciparum (isolate 3D7)) (UniProt Q08210). Briefly: PfDHODH enzyme inhibitors, primary screen, biochemical, C-terminal His tag, absorbance 600 nm (AID 1175).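 Also: recombinant parasite enzyme with a five histidine tag at its C terminus; test concentration not given here.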 The conditions noted are these: DCIP absorbance 600 nm, higher = more signal, called active from +8 up or from −8 down.
Dihydroorotate dehydrogenase (quinone), mitochondrial (Plasmodium falciparum (isolate 3D7)), sequence (Q08210 whole entry, looked up): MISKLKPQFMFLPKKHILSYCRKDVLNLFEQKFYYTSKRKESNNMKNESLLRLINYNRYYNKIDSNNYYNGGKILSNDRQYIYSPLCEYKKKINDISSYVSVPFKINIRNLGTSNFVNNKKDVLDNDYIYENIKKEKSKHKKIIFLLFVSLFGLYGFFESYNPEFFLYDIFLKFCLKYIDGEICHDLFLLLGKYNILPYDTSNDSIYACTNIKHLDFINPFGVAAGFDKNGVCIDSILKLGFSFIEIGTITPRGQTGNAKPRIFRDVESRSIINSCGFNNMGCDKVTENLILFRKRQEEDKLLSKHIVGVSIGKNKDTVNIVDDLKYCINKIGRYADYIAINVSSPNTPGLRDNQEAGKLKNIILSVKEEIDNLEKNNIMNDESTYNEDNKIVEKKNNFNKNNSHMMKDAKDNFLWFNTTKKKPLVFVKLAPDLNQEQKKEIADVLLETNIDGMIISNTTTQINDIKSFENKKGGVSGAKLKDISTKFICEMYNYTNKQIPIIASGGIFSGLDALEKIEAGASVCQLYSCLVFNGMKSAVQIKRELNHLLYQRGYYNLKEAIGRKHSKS
Assay [5] in a line: P. aeruginosa biofilm formation inhibitors, primary screen, strain PAO1, LB-PBS medium, absorbance 600 nm (AID 1176). Also: test concentration not given here. As to conditions: P. aeruginosa PAO1 growth/biofilm, A600, 12 h; higher = more signal.
Assay [6] in a line: S. cerevisiae RM11-1a growth modifiers, primary screen, strain RM11-1a, OD600, basal, 24 h (AID 1177).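 Also: cultures grown under basal conditions with no added stressor; test concentration not given here.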 The conditions noted are these: OD600, 24 h, higher = more signal, called active from +8 up or from −8 down.
Assay [7] can be described thus: E. coli acrAB mutant growth effects, primary screen, E. coli filamentation inducers, strain DRC39, OD650, 24 h (AID 1178).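 Also: growth measured as culture turbidity by optical density at 650 nm; test concentration not given here.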 The conditions noted are these: higher = more signal, called active from +8 up or from −8 down.
A short description of assay [8]: E. coli acrAB mutant growth effects, primary screen, E. coli filamentation inducers, strain DRC39, OD650, 48 h (AID 1179).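 Also: screen aims at cell division blockers that make cells filament.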 The conditions noted are these: E. coli DRC39 delta-acrAB growth, higher = more signal, called active from +8 up or from −8 down.
A short description of assay [9]: RPMI8226 myeloma cell viability, profiling panel, resazurin fluorescence, basal, 24 h, PK04 Diversity Set (AID 1180).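 Also: RPMI8826 multiple myeloma cell line at 5000 cells per well; test concentration not given here.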 As to conditions: higher = more signal.
Assay [10] concerns the target E3 ubiquitin-protein ligase XIAP (Homo sapiens) (UniProt P98170). Briefly: XIAP binders, primary screen, biophysical, small-molecule microarray, fluorescence 635 nm (AID 1181).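 Also: score merges 667 nm emission and signal to noise over triplicate slides.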 The conditions noted are these: small-molecule microarray binding, higher = more signal.

Activity calls are given as the source filed them. Unless noted, no rule for the calls is given here.

E3 ubiquitin-protein ligase XIAP (Homo sapiens), sequence (P98170 whole entry, looked up): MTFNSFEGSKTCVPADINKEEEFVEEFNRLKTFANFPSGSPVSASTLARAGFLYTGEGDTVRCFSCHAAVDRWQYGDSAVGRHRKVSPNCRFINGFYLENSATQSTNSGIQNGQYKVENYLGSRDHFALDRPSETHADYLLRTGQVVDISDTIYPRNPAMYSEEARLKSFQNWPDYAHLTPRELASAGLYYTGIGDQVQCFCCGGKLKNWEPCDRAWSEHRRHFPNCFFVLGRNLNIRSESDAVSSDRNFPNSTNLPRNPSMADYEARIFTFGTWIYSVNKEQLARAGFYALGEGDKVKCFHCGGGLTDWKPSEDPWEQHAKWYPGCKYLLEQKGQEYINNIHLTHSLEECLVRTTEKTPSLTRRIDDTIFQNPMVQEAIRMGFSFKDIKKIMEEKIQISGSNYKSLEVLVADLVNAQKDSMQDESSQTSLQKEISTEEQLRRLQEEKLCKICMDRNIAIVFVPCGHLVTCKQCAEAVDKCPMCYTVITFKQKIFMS

In the case of `CC(C)NC(=O)[C@@H]1c2ccccc2C(=O)N(C(C)C)[C@H]1c1ccc(CO)cc1`, the z-score in assay [1] was 1.02; in [2], -0.37 (inactive); in assay [3] it was 0.537 (inactive); in assay [5], -0.397 (inactive); in assay [6], 0.0971 (inactive); in [7], 0.494 (inactive). Moreover, the z-score in [8] was 0.671 (inactive); in assay [9], 0.135. The composite z-score is 0.654 (inactive) in assay [4] and -0.398 in assay [10].

On to `COC(=O)c1c2oc(c1C(=O)OC)C(=O)NC1(CCCCC1)c1cn(nn1)C[C@H](Cc1ccccc1)NC(=O)N[C@H](CO)CC2`, for which the z-score in assay [1] is 1.68; in assay [2], -0.861 (inactive); in assay [3], 0.911 (inactive); in assay [5], 0.383 (inactive); in assay [6] it was -0.0499 (inactive); in assay [7] it was 1.09 (inactive). Also, the z-score in assay [8] was 1.66 (inactive); in [9], 0.456. In addition, the figures for the composite z-score in assay [4] and in [10] were -0.805 (inactive) and -0.118, respectively.

Take `C=CC[C@]1(C(=O)N2CCOCC2)N=C(c2ccc(OCCCO)cc2)O[C@H]1c1ccccc1N=[N+]=[N-]`: the z-score in [1] is 0.101; in [2], -1.01 (inactive); in assay [3], -0.454 (inactive); in assay [5] it was -0.167 (inactive); in assay [6], 0.275 (inactive); in [7] it was 1.31 (inactive). Moreover, the z-score in assay [8] is 0.844 (inactive); in [9], -0.266. The composite z-score was 0.846 (inactive) in assay [4] and 0.179 in assay [10].

As for `CCCCCCc1nc(-c2ccc(-c3ccc(Cl)c(Cl)c3)o2)c(C)c2c1[Si](C(C)C)(C(C)C)OC2`, the z-score in assay [1] was -0.865; in assay [2], -4.18 (inactive); in assay [3], -2.84 (inactive); in assay [5], 0.668 (inactive); in assay [6], -0.721 (inactive); in assay [7], -0.0618 (inactive). Besides, the z-score in assay [8] was -0.616 (inactive); in assay [9], -1.42. For the same compound, the composite z-score was -2.2 (inactive) in assay [4] and -0.113 in assay [10].

For `CCOC(=O)C1=CC[C@@H](c2ccc(C(F)(F)F)cc2)N(S(=O)(=O)c2ccc(C)cc2)[C@H]1c1ccccc1`, the z-score is -0.333 in assay [1]; 0.062 (inactive) in [2]; -2.34 (inactive) in [3]; -0.0601 (inactive) in [5]; -0.258 (inactive) in assay [6]; -0.604 (inactive) in assay [7]. Moreover, the values for the z-score in [8] and in [9] were -0.126 (inactive) and -5.04, respectively. Besides, the composite z-score in [4] is -0.296 (inactive); in assay [10], -0.278.

For `COC(=O)c1c(CC[C@@H](CO)NC(=O)NCCc2c[nH]c3ccccc23)oc(C(=O)Cc2ccccc2)c1C(=O)OC`, the z-score was 1.35 in assay [1]; -1.46 (inactive) in [2]; 1.31 (inactive) in assay [3]; -0.771 (inactive) in assay [5]; -0.731 (inactive) in assay [6]; 1.04 (inactive) in assay [7]. Besides, the z-score in [8] is 0.733 (inactive); in assay [9], 0.861. The values for the composite z-score in assay [4] and in assay [10] were -2.63 (inactive) and -0.406, respectively.

In the case of `COCCOC(=O)N1C(=O)[C@@]2(c3ccccc31)[C@H](C(N)=O)[C@H]1C(=O)O[C@H](c3ccccc3)[C@H](c3ccccc3)N1[C@@H]2c1ccc(O)cc1`, the z-score in assay [1] is -0.755; in assay [2], -0.494 (inactive); in assay [3], -0.593 (inactive); in assay [5] it was 0.806 (inactive); in assay [6], 0.275 (inactive); in [7] it was 0.396 (inactive). Besides, the z-score in [8] is 0.787 (inactive); in assay [9], -1.01. In addition, the values for the composite z-score in assay [4] and in assay [10] were -0.294 (inactive) and 0.175, respectively.

For `COCC(=C=CC[C@@H](O)c1ccc(OCCO)cc1)C[C@@H](O)c1ccccn1`, the z-score in assay [1] is -0.495; in [2], -0.58 (inactive); in assay [3] it was -0.46 (inactive); in [5], 1.05 (inactive); in [6] it was -0.0975 (inactive); in assay [7], 0.0525 (inactive). For the same compound, the z-score in assay [8] was 0.0639 (inactive); in assay [9] it was -0.104. Besides, the composite z-score is -2.5 (inactive) in assay [4] and 0.0785 in [10].

For `COCCOC(=O)N1C(=O)[C@@]2(c3cc(C#CC4(O)CCCCCC4)ccc31)[C@H](C(=O)Nc1nc3ccccc3s1)[C@H]1C(=O)O[C@H](c3ccccc3)[C@H](c3ccccc3)N1[C@@H]2c1ccccc1OCCO`, the z-score in [1] is 0.709; in assay [2], 0.504 (inactive); in [3], -1.15 (inactive); in assay [5], 0.249 (inactive); in assay [6], 1.78 (inactive); in assay [7] it was -0.632 (inactive). Besides, the figures for the z-score in assay [8] and in assay [9] were 0.635 (inactive) and -0.435, respectively. For the same compound, the composite z-score was -0.747 (inactive) in assay [4] and -0.0118 in assay [10].

As for `COCCOC(=O)N1C(=O)[C@@]2(c3cc(C#CC4(O)CCCCCC4)ccc31)[C@H](c1ccccc1OCCO)N1[C@H](c3ccccc3)[C@H](c3ccccc3)OC(=O)[C@H]1[C@@H]2C(=O)N1CCc2cc(OC)c(OC)cc2C1`, the z-score in assay [1] was 0.598; in assay [2] it was 2.06 (inactive); in assay [3] it was -0.9 (inactive); in [5], 2.26 (inactive); in assay [6], 3.05 (inactive); in [7], -0.404 (inactive). Moreover, the results for the z-score in assay [8] and in assay [9] were -0.405 (inactive) and -0.203, respectively. The composite z-score in assay [4] was 0.445 (inactive); in [10], -0.127.

Turning to `CC(C)[Si](C#C[Si](C(C)C)(C(C)C)C(C)C)(O[C@H](C)c1cn(Cc2ccccc2)nn1)C(C)C`, the z-score in assay [1] was 0.0403; in assay [2], 0.745 (inactive); in [3], 1.74 (inactive); in assay [5], 0.419 (inactive); in assay [6], -0.0006 (inactive); in assay [7] it was -0.118 (inactive). Moreover, the z-score in assay [8] was 0.164 (inactive); in assay [9], 0.776. Further, the composite z-score in assay [4] is -0.348 (inactive); in assay [10] it was 0.013.

Turning to `Cc1ccc([C@H]2C(C(=O)O)=CCN2S(=O)(=O)c2ccc(C)cc2)cc1`, the z-score was -0.585 in assay [1]; 0.292 (inactive) in assay [2]; -0.81 (inactive) in assay [3]; -0.088 (inactive) in assay [5]; -0.114 (inactive) in assay [6]; -0.429 (inactive) in [7]. The z-score is -0.392 (inactive) in assay [8] and -0.325 in assay [9]. The composite z-score was -0.381 (inactive) in assay [4] and 0.296 in [10].

For the compound `COCCCNC(=O)[C@@H]1c2ccccc2C(=O)N(Cc2ccccc2OC)[C@H]1c1ccc(CO)cc1`, the z-score was 1.13 in assay [1]; -0.993 (inactive) in assay [2]; 1.71 (inactive) in [3]; 1.23 (inactive) in [5]; -0.839 (inactive) in assay [6]; 0.342 (inactive) in assay [7]. Moreover, the results for the z-score in assay [8] and in [9] were 0.261 (inactive) and 1.14, respectively. In addition, the composite z-score is 0.253 (inactive) in assay [4] and 0.0472 in assay [10].
